Experimental findings from PubChem BioAssay (Tox21) are described below.

Results filed as inconclusive are left out. A call without a number means that no potency is given here. Values without a mark were called inactive. The source made the active and inactive calls. Calls come from the whole dose curve; as a rule, active = well fitted curve in the direction sought with a large enough effect in the repeat runs; inconclusive = weak or mixed curves; inactive = no such curve, though single readings can be large; an effect the other way counts as inactive or inconclusive.

One assay is described as follows: qHTS assay to identify small molecule antagonists of the retinoid acid receptor (RAR) signaling pathway - cell viability counter screen (AID 1159551). Note: nearly all actives have a fitted effect of over 35% in size. As to conditions: C3RL4 cells viability, ATP luminescence (CellTiter-Glo), 6 h; series mostly up to 92.4 µM. The method in brief:
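Cytotoxicity counter screen in C3RL4 cells: 6 h compound exposure with 1 uM retinol (final), viability from cellular ATP by luminescence.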
In general terms: qHTS replaces the single test concentration by a dilution series.
As to `CC(=O)c1ccc2ccccc2c1`, the molecule was called inactive.
Same read-out and setting: with `O=[N+]([O-])c1cncn1CCN1CCOCC1` the entry was “inactive”; with `CN(C)[C@@H]1C(=O)C(C(=O)NCN2CCCC2)=C(O)[C@@]2(O)C(=O)C3=C(O)c4c(O)cccc4[C@@](C)(O)C3C[C@@H]12` (stereo partly drawn), “inactive”.
Still for that read-out and setting: in the case of `C[C@H]1[C@H](NC(=O)/C(=N/OC(C)(C)C(=O)O)c2csc(N)n2)C(=O)N1S(=O)(=O)O` (stereo in doubt) it was “inactive”.
Still for that read-out and setting: with `C1CCC2(CCCCO2)OC1` the entry was “inactive”; with `CCOc1c(N2CCOCC2)cnn(C)c1=O`, “inactive”.
On to `CC(CC=O)CC(C)(C)C` (stereo not drawn), for which the result was inactive.
For the molecule `CC1=CCC(O)(C(C)C)CC1` (stereo not drawn), the result was inactive.
Same read-out and setting: with `O=C(O)CNC(=O)c1ccccc1` the entry was “inactive”; with `Cc1ncc([C@@H](CCCCCCc2ccc3c(n2)NCCC3)CC(=O)O)cn1`, “inactive”.
On to `[Ca+2]`, for which the molecule was classed as inactive.
Same read-out and setting: in the case of `Cc1cccc(C)c1NC(=O)CC12CCCN1CCC2` it was “inactive”; in that of `CCN1C=CN(C)C1C` (stereo not drawn), “inactive”; in that of `CC1CCC(CO)CC1` (stereo not drawn), “inactive”.
With `CCC(C)(CCCC(C)C)OC(C)=O` (stereo not drawn), the call was inactive.
Same read-out and setting: with `Nc1ccn([C@@H]2O[C@H](CO)[C@@H](O)C2O)c(=O)n1` (stereo partly drawn) the entry was “inactive”; with `O=C1NC(=O)C2CC=CCC12` (stereo not drawn), “inactive”; with `CC1(C)OC[C@@H](COC(=O)CCc2ccc(OC[C@@H](O)CNCCNC(=O)N3CCOCC3)cc2)O1`, “inactive”.
Take `C[N+]1(C)[C@@H]2CC(OC(=O)[C@H](CO)c3ccccc3)C[C@H]1[C@@H]1O[C@@H]12` (stereo partly drawn): the molecule was classed as inactive.
For the molecule `CC(C)c1ccc2ncccc2c1`, the call was inactive.
Take `CCCCN1C=CN(C)C1`: the activity change, negative = cytotoxicity is 1.26% [at 19 µM].
For `CCCCOC(=O)CCC(C)=O`, the molecule was classed as inactive.
Same read-out and setting: with `COc1cc(C(=O)OC(COCCC(C)C)CN2CCOCC2)cc(OC)c1OC` (stereo not drawn) the entry was “inactive”.
Consider `O=C(CO)[C@@H](O)[C@H](O)[C@@H](O)CO`, for which the molecule was called inactive.
The same measure, in the same setting: in the case of `CN(C)CCCCCCN(C)C` it was “inactive”; in that of `CCCC(=O)O[C@]1(C(=O)CC)CC[C@H]2[C@@H]3CCC4=CC(=O)CC[C@]4(C)[C@H]3[C@@H](O)C[C@@]21C`, “inactive”.
Still for that read-out and setting: with `C=C(C)C(=O)OCCOCCOCCOCCOC(=O)C(=C)C` the entry was “inactive”; with `CC12CCC(C(=O)C1=O)C2(C)C` (stereo not drawn), “inactive”; with `O=C(O)Cc1csc(-c2ccc(Cl)cc2)n1`, “inactive”.
Same read-out and setting: with `Cc1c(N)c(=O)n(-c2ccccc2)n1C` the entry was “inactive”; with `CCCCN(CCC(=O)OCC)C(C)=O`, “inactive”; with `CCOC(=O)c1ccccc1`, “inactive”.
As to `CCCOC(=O)CC`, the result was inactive.
As for `OCCc1ccccn1`, the call was inactive.
On the same count and under the same terms, in the case of `CC/C=C\CCOC(C)OCC` (stereo not drawn) it was “inactive”.
The same measure, in the same setting: in the case of `CN(C)CCN(C)CCN(C)C` it was “inactive”; in that of `O=C(O)CNC(=O)c1ccc(CO)o1`, “inactive”; in that of `CC(=O)N1C[C@H](O)C[C@H]1C(=O)O`, “inactive”.

The nature of a further assay: qHTS assay to identify small molecule antagonists of the retinoic acid receptor (RAR) signaling pathway (AID 1159552; note: nearly all actives have a fitted effect of over 50% in size). To be noted: C3RL4 RARE luciferase reporter, retinol-stimulated, 6 h; series mostly up to 92.4 µM. The method in brief: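 Cells of the C3RL4 line were seeded, incubated overnight, then dosed with compounds in DMSO followed immediately by retinol (1 uM final). Six hours later luciferase detection reagent went in; signal was measured after 30 min at RT.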
As to `C[C@H]1[C@H](NC(=O)/C(=N/OC(C)(C)C(=O)O)c2csc(N)n2)C(=O)N1S(=O)(=O)O` (stereo in doubt), the Potency result was “inactive”.
On the same count and under the same terms, in the case of `CC(CC=O)CC(C)(C)C` (stereo not drawn) it was “inactive”.
With `CC1CCC(CO)CC1` (stereo not drawn), the Potency entry is “inactive”.
Still for that read-out and setting: with `O=C1NC(=O)C2CC=CCC12` (stereo not drawn) the entry was “inactive”; with `CC(C)c1ccc2ncccc2c1`, “inactive”.
Regarding `CCCCOC(=O)CCC(C)=O`, the Potency entry was “inactive”.
Still for that read-out and setting: with `CN(C)CCCCCCN(C)C` the entry was “inactive”.
Still for that read-out and setting: in the case of `C=C(C)C(=O)OCCOCCOCCOCCOC(=O)C(=C)C` it was “inactive”.
Still for that read-out and setting: in the case of `CC12CCC(C(=O)C1=O)C2(C)C` (stereo not drawn) it was “inactive”; in that of `Cc1c(N)c(=O)n(-c2ccccc2)n1C`, “inactive”.

The nature of the next assay: qHTS assay to identify small molecule agonists of the retinoic acid receptor (RAR) signaling pathway (AID 1159553). As to conditions: C3RL4 RARE luciferase reporter, agonist, 6 h; series mostly up to 73.3 µM. The essentials:
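Agonist activity was scored in C3RL4 cells bearing a retinoic acid response element luciferase construct. Cells were treated with compounds for 6 hr at 37 C, and luciferase signal was measured as luminescence.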
Consider `C[C@H]1[C@H](NC(=O)/C(=N/OC(C)(C)C(=O)O)c2csc(N)n2)C(=O)N1S(=O)(=O)O` (stereo in doubt), for which the Potency entry is “inactive”.
The same measure, in the same setting: in the case of `[Ca+2]` it was “inactive”; in that of `CCN1C=CN(C)C1C` (stereo not drawn), “inactive”; in that of `Nc1ccn([C@@H]2O[C@H](CO)[C@@H](O)C2O)c(=O)n1` (stereo partly drawn), “inactive”.
On the same count and under the same terms, with `O=C1NC(=O)C2CC=CCC12` (stereo not drawn) the entry was “inactive”.
Regarding `C[N+]1(C)[C@@H]2CC(OC(=O)[C@H](CO)c3ccccc3)C[C@H]1[C@@H]1O[C@@H]12` (stereo partly drawn), the Potency entry is “inactive”.
In the case of `CCCCN1C=CN(C)C1`, the Potency entry was “inactive”.
As to `CN(C)CCCCCCN(C)C`, the Potency entry is “inactive”.
On the same count and under the same terms, in the case of `CC12CCC(C(=O)C1=O)C2(C)C` (stereo not drawn) it was “inactive”; in that of `Cc1c(N)c(=O)n(-c2ccccc2)n1C`, “inactive”.
